Measurements taken from PMC4336329 (PLoS ONE, 2015).
Screen size: about 310,000 compounds; about 2,200 (0.71%) showed an effect of 50% or more. Effects have a minus sign here. Many of the other results were omitted from the sample, so strong results are more common in it than they were.

biological target: human ether-à-go-go-related gene (hERG) potassium channel (human, UniProt Q12809); test: primary screen, population patch clamp on CHO cells stably expressing hERG; higher = less effect of the substance
Sequence (Q12809 whole entry, looked up): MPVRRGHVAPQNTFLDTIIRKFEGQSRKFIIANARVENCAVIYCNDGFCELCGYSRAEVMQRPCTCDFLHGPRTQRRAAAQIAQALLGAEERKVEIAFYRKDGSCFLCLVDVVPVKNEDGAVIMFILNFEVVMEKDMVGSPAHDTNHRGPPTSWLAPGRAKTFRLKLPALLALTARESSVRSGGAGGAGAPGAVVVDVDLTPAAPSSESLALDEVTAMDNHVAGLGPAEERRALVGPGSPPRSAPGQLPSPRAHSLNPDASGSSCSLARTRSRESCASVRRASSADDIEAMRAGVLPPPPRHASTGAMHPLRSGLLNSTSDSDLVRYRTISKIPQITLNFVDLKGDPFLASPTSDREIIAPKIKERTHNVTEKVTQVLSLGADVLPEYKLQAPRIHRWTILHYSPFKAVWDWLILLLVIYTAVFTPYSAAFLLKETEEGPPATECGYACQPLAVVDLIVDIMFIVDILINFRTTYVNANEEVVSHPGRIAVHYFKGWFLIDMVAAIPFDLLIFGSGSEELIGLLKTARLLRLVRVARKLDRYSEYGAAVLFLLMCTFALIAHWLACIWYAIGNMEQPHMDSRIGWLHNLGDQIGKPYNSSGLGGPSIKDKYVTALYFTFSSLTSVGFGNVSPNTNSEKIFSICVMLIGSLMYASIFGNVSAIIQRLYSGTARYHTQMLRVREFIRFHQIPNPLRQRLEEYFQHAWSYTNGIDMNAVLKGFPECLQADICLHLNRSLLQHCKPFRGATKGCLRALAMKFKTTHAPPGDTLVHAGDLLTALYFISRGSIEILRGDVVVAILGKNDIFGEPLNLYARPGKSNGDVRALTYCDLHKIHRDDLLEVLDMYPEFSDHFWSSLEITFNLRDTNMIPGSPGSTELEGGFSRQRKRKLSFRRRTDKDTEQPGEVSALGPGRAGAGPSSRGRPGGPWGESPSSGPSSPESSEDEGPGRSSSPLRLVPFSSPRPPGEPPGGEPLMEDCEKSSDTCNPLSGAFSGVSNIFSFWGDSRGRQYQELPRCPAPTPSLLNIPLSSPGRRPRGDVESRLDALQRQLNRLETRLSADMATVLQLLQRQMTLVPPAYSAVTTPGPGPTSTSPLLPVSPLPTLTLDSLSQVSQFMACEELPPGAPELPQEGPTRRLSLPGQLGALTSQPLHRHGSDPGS

| Structure (SMILES) | hERG current change (%, negative = inhibition) at 1uM [%] |
| --- | --- |
| COc1ccc(OCC(=O)Nc2c3c(nn2-c2ccccc2)CS(=O)(=O)C3)cc1 | 7.69 |
| C=CCn1c(COc2ccc(Cl)cc2)nnc1SCC(=O)N/N=C/c1cccc(O)c1 | 4.13 |
| COc1ccc(-c2nc(=S)[nH][nH]2)cc1OC | 10.4 |
| COCCCNCCCCOc1ccc(Br)cc1Cl.O=C(O)C(=O)O | -61.5 |
| Cc1ccc(CN=C(N)Nc2nc(C)cc(C)n2)cc1.Cl | -19.5 |
| O=C(CCN1CCCCC1)Nc1ccc(Cl)cc1C(=O)c1ccccc1 | -42.9 |
| O=C(c1cc(-c2ccc(Cl)cc2)n(-c2ccc(Cl)cc2Cl)n1)N1CCOCC1 | -40.7 |
| CCOC(=O)CSc1nc2c(c(=O)[nH]c(=O)n2C)n1CCCc1ccccc1 | 1.75 |
| Cc1occc1C(=O)N1CCN(c2ccc([N+](=O)[O-])cc2)CC1 | -45.8 |
| Cc1ccc(N(CC(O)CN2CCCC2)S(=O)(=O)c2ccc(C)cc2)cc1.Cl (stereo not shown) | -81.7 |
| CCN(CC)CCn1c(=N)n(CC(O)COc2ccccc2)c2ccccc21.Cl (stereo not shown) | -20.5 |
| COc1ccc(CN2CCN(Cc3ccccc3F)CC2)c(OC)c1.O=C(O)C(=O)O | -36 |
| CCc1nnc(NC(=O)C(C)N2C(=O)C3C4C=CC(C4)C3C2=O)s1 (stereo not shown) | 3.03 |
| COc1ccc(CC(=O)NCC2CCCN(Cc3ccc(OC)cc3F)C2)cc1 (stereo not shown) | 6.22 |
| COc1ccc(Nc2nc(N)nc(CN3CCN(c4ccccn4)CC3)n2)cc1 | -37.1 |
| CSc1nc(NCc2ccccc2)c2c3c(sc2n1)CN(C)CC3 | -64.2 |
| Cn1c(-c2ccccc2)cnc1NCc1ccc(-c2ccccc2)cc1.O=C(O)C(=O)O | 11 |
| CCC(=O)NC1CC2CCCC(C1)N2Cc1ccc(C)cc1 (stereo not shown) | -11.9 |
| CN(CC(=O)Nc1cccc(F)c1)C(=O)c1ccccc1Sc1ccccc1C#N | -8.06 |
| Cc1cccc(OCC(=O)Nc2ccc3c(c2)nc(CCN2CCN(c4ccccn4)CC2)n3C)c1 | -67 |
| O=C(NCCO)/C(=C\c1ccc([N+](=O)[O-])o1)NC(=O)c1ccccc1 | 4.89 |
| Cc1cnc(C(=O)NC2CC(C)(C)Cc3c2cnn3-c2cccc(F)c2)cn1 (stereo not shown) | 3.82 |

| Structure (SMILES) | hERG current change (%, negative = inhibition) at 1uM [%] |
| --- | --- |
| COc1ccc(OC)c(C(=O)c2coc3ccc(O)c(CN4CCOCC4)c23)c1 | -6.28 |
| Cc1ccc2nsnc2c1NC(=O)c1cccnc1Cl | 15.1 |
| CCOC(=O)c1cc2[nH]c3ccccc3c2[n+](-c2ccc([N+](=O)[O-])cc2)c1C.[Cl-] | -70.6 |
| CC(C)(C)NC(=S)N/N=C\c1ccc(-c2ccc([N+](=O)[O-])cc2)o1 | 13.3 |
| Cn1c(CN2CCN(C(=O)c3ccccc3)CC2)nc2cc([N+](=O)[O-])ccc21 | -29.6 |
| COc1ccc(CN2CCC(CO)(CCOc3ccccc3)CC2)c(OC)c1C | -81.6 |
| COC(=O)CSc1nnc(-c2ccoc2C)n1-c1ccc(OC)cc1 | 8.81 |
| C[C@@H](C(=O)Nc1ccc2ccccc2c1)[C@H]1C[C@]1(C)[C@H](NS(=O)(=O)c1ccc(-c2ccccc2)cc1)c1ccccc1 | -8.41 |
| Cc1ccc(S(=O)(=O)N2CCCCC2)cc1NC(=O)CN1CC=C(c2ccccc2)CC1 | -0.529 |
| COc1ccc(NC(=S)N(CCCN2CCCCC2)Cc2cccs2)cc1 | -50.1 |
| CCN1CCN(CC(=O)Nc2cc(C(F)(F)F)ccc2OCCOC)CC1.O=C(O)C(=O)O | -70.9 |
| Cc1ccc2oc(C(=O)N3CCN(C)C[C@@H]3C(C)C)c(C)c2c1 | 9.07 |
| CCOc1ccc(NC(C)=O)cc1[N+](=O)[O-] | 5.43 |
| Fc1ccccc1NC(=S)N1CCN(C/C=C/c2ccccc2)CC1 | 7.89 |
| Cc1ccc(OCC(=O)NC(=S)Nc2ccc(Br)c(C)n2)cc1 | 5.89 |
| Cc1ccc(CN2CCN(Cc3ccc(-n4cccn4)cc3)CC2CCO)cc1 (stereo not shown) | -65.5 |
| CCCCNC(=O)C1CCN(C/C(C)=C/c2ccccc2)CC1.O=C(O)C(=O)O | -33.9 |
| CCOC(=O)COc1ccc(CCNC(C)=O)cc1 | 17.8 |
| CC(=O)c1ccc(NC(=O)C(C)N2CCN(C/C=C/c3ccccc3)CC2)cc1 (stereo not shown) | -41 |
| COc1cccc2cc(C(=O)C3=C(O)C(=O)N(Cc4ccco4)C3c3cccnc3)oc12 (stereo not shown) | -5.76 |
| COC(C(=O)Nc1ccc(S(=O)(=O)Nc2ccc(C)c(C)c2)cc1)c1ccccc1 (stereo not shown) | 1.3 |
| Cc1ccccc1CN1CCC(n2nccc2NC(=O)c2cccnc2)CC1 | 4.68 |

| Structure (SMILES) | hERG current change (%, negative = inhibition) at 1uM [%] |
| --- | --- |
| CCCCNc1nc2ccccc2n1CC(=O)N1CCc2ccccc2C1 | -6.59 |
| O=C(CCN1CCN(C/C=C/c2ccccc2)CC1)Nc1ccccc1F.O=C(O)C(=O)O | -81.2 |
| O=C(OCC(=O)C12CC3CC(CC(C3)C1)C2)c1cnccn1 | 8.15 |
| CCOC(=O)C1(C)NC(c2ccccc2F)C2C(=O)N(c3cccc(C(C)=O)c3)C(=O)C21 (stereo not shown) | 15.4 |
| CCOc1cccc2sc(N(CCCN(C)C)C(=O)c3ccc(S(=O)(=O)N(C)Cc4ccccc4)cc3)nc12.Cl | -1.82 |
| CCN(CC)CCN(Cc1cc2ccc(C)cc2[nH]c1=O)C(=O)NC1CCCCC1 | -23.9 |
| CCOC(=O)c1cc2c(=O)n3cccc(C)c3nc2n(CCOC)c1=NC(C)=O | 8.92 |
| CC(C)OC(=O)CC(=O)CSc1nc2c(cc1C#N)CCC2 | 16.3 |
| CCCCN(CCCC)CC(O)COc1ccccc1Br.Cl (stereo not shown) | 1.61 |
| O=C(Nc1ccc(C(F)(F)F)cc1)c1csc(-c2ccncc2)n1 | -2.94 |
| O=C(ON=C1CCN(c2ccc([N+](=O)[O-])cc2)CC1)c1ccccc1 | -26 |
| Cc1ccccc1C(=O)Nc1ccccc1C(=O)N1CCC(C)CC1 | 11.7 |
| CCCOc1ccc(C(O)(CCC)CCN2CCCCC2)cc1 (stereo not shown) | -25.4 |
| CCOc1ccc(N(CC(=O)NCc2cccnc2)S(=O)(=O)c2ccc(F)cc2)cc1 | 7.16 |
| O=C(Nc1ccccc1)N(C1=NCCCCS1)c1cccc2ccccc12 | 5.62 |
| CCOC(=O)c1sc2nc(C)nc(NCc3ccc(Cl)cc3)c2c1C | -89.6 |
| COc1ccc(CN2CCN(c3ccccc3OC)CC2)c(OC)c1.O=C(O)C(=O)O | -47.7 |
| O=C1CCCc2c1nn(-c1ccccc1)[n+]2[O-] | 6.47 |
| O=C(NC1CCCCC1)NC1CCN(S(=O)(=O)c2ccc3c(c2)OCCO3)CC1 | 9.08 |
| CCCn1c(N2CCN(CC(=O)Nc3ccc4c(c3)OCCO4)CC2)nc2ccccc21.Cl | -29.2 |
| CC1(C)Cc2cccc(OCC(=O)N3CCN(c4ccc(F)cc4)CC3)c2O1 | -16.2 |
| COC(=O)c1ccc(/C=N/OCC(=O)NCc2ccc(F)cc2)cc1 | 3.32 |

| Structure (SMILES) | hERG current change (%, negative = inhibition) at 1uM [%] |
| --- | --- |
| C#CC[N+]1(CC#Cc2ccc(C)cc2)CCCCC1.[Br-] | 2.2 |
| O=C(CSc1nnc(-c2ccc(Cl)cc2)n1Cc1ccco1)NCc1ccc2c(c1)OCO2 | -51.6 |
| COc1cccc(NC(=O)C2CCCO2)c1 (stereo not shown) | 11.7 |
| CNC(=O)C1CCN(S(=O)(=O)c2c(C)noc2/C=C/c2ccc(C)cc2)CC1 | 10.2 |
| COc1ccc2[nH]cc(C(=O)CN(C)C)c2c1 | 11.4 |
| Cc1ccc(Cl)cc1NC(=O)CCS(=O)(=O)c1cccc2nonc12 | 10.8 |
| Cc1ccc(-c2csc(NC(=S)NC(=O)/C=C/c3ccco3)n2)cc1 | 23.2 |
| CNc1nnc(-c2ccc(C)cc2)c2ccccc12 | -5.45 |
| O=C(O)C(=O)O.OCC1CCCCN1CC(O)COC(c1ccc(F)cc1)c1ccc(F)cc1 (stereo not shown) | -60.9 |
| CCOC(=O)C1(CCc2ccccc2)CCN(Cc2ccco2)CC1 | -42.7 |
| Cc1ccc(S(=O)(=O)N2CCCC2C(=O)NCc2ccco2)cc1 (stereo not shown) | 8.74 |
| Cc1cc(C)cc(NC(=O)c2ccccc2NC(=O)CCC(=O)O)c1 | 7.41 |
| COc1ccc(CCn2c(=N)c(C(=O)NCC3CCCO3)cc3c(=O)n4ccccc4nc32)cc1OC (stereo not shown) | -79.9 |
| COc1ccc(CCn2c(=N)c(C(=O)NCC3CCCO3)cc3c(=O)n4cccc(C)c4nc32)cc1OC (stereo not shown) | -87.1 |
| COc1ccc2nc(C)cc(NCCN3CCOCC3)c2c1 | 12.3 |
| CC1CCCCN1CCNC(=O)CC1Oc2ccccc2NC1=O (stereo not shown) | 5.21 |
| CCCN(C(=O)c1ccc(N(C)S(=O)(=O)c2ccc(C)cc2)cc1)C1CCS(=O)(=O)C1 (stereo not shown) | 14.8 |
| COc1ccc2nc(C)cc(N3CCN(S(=O)(=O)c4ccccc4F)CC3)c2c1 | -62.2 |
| Cc1ccc(NC(=O)/C=C/c2ccc([N+](=O)[O-])s2)cc1 | 13.2 |
| COc1ccc(CCNC(=O)c2cc3c(=O)n4cccc(C)c4nc3n(Cc3ccco3)c2=N)cc1OC | -21.8 |
| O=[N+]([O-])c1cccc(N(CC(O)CN2CCCCC2)S(=O)(=O)c2ccccc2)c1 (stereo not shown) | -24.2 |
| CN1CCN(CCOCCOc2ccc(Br)cc2Cl)CC1.O=C(O)C(=O)O | 10.1 |
